PfHsp90 set2: reduces growth (ATP signal) of yeast expressing P. falciparum Hsp90. S. cerevisiae expressing PfHsp90, BacTiter-Glo ATP, 48 h; yeast lacking PDR1 and PDR3 efflux regulators. AID 504621. inhibition, % at 9.4 µM. actives 0.32% (n = 310,000);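 active = every replicate shows inhibition above about 80%, whatever the replicate mean, limit read from the data; inconclusive = mean inhibition reaches the set limit but some replicate falls short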
esBAF inh: inhibitors of esBAF chromatin remodeling in mouse ES cells; actives 2% (n = 350,000); AID 602393; Bmi1-luciferase knock-in reporter, 24 h; 100% = twice the neutral-well signal; reporter increase, % at 12.5 µM; in the data active = activation above about 40%; inconclusive = no clear call, values can overlap the other calls;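 also: a rise in the Bmi1 reporter signal indicates esBAF inhibition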
Wnt act: activates Wnt/beta-catenin signaling in a reporter cell assay; actives 1.2% (n = 300,000); activation, % at 9.35 µM; activator, plate reader; AID 743398; in the data active = activation above about 30%, passing the limit was not always enough; inconclusive = no clear call, values can overlap the other calls
N-glyco inh: blocks N-linked glycosylation in D54 reporter cells; D54 ERlucT glycosylation luciferase reporter, 24 h; percent of 100 nM tunicamycin response; reporter increase, % at 12.5 µM; actives 0.23% (n = 360,000);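 active = mean luciferase reporter signal, scaled so untreated is 0 and the glycosylation-blocking control 100, at or above a set limit in every replicate; inconclusive = mean reaches the limit but not every replicate does; inactive = mean below the limit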;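 also: luciferase carries N-glycosylation sites so blocking glycosylation raises the light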
Vif inh: inhibitors of HIV Vif; HEK293T cells, Vif self-association by quenched fluorescence, imaging, 24 h; inhibition, % at 7.49 µM; actives 0.35% (n = 340,000); AID 602346; in the data active = inhibition above about 50%, passing the limit was not always enough; inconclusive = no clear call, values can overlap the other calls; inactive = below about 31%
MITF act: increases MITF-driven TRPM1 promoter luciferase signal | SK-MEL-5 TRPM1-promoter luciferase, 24 h; % of positive control, neutral wells = 0 | AID 588334 | actives 0.75% (n = 300,000) | activation, % at 12.5 µM;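 active = mean activation of at least 80% with every replicate also reaching 80%; inconclusive = mean reaches 80% but some replicate falls short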
Each line names hits and unclear results; the compound was inactive in the other large screens; ! = not confirmed by another sample. Shown are actives, neighbours in structure and some others; about 3% of the full set was active somewhere.

C=CCn1c2ccccc2c(=O)c2cc(C#CC[C@@H](C)O)ccc21	esBAF inh 52, Wnt act 36, MITF act 94
COc1ccc(/C(C)=N/Nc2cccc(C(=O)O)c2)cc1OC	esBAF inh 53
CN(C)C=Nc1ccc2nn(-c3ccccc3)nc2c1	none (no result: Wnt act)
COc1ccccc1C1(CCN=Cc2ccc(N(C)C)cc2)CCOC(C)(C)C1 (stereo not drawn)	none (no result: esBAF inh)
COc1ccc(NS(=O)(=O)c2cccc3cccnc23)cc1	none
COc1ccccc1NC(=O)c1sc2nc(N3CCOCC3)c3c(c2c1N)CCCC3	none
Fc1ccc(Nc2nc(-c3ccncc3)cs2)cc1	MITF act 84 (no result: esBAF inh)
O=C(COc1ccc(Cl)cc1Cl)NC1CC1	none (no result: PfHsp90 set2, esBAF inh, MITF act)
COc1cc(OC)c(C2CC(=O)N3CN(c4ccc(C)cc4)CSC3=C2C#N)cc1OC (stereo not drawn)	Wnt act 37.6
COc1ccc(/C=C/c2cc(C(F)(F)F)[nH]c(=O)n2)cc1OC	none (no result: esBAF inh)
Cc1cc(C)c2nc3sc(C(=O)N4CCOCC4)c(N)c3cc2c1	Vif inh 67
COc1ccc(Nc2nc(N)c([N+](=O)[O-])c(N3CCCC3)n2)cc1	none
NNC(=O)c1ccc(OCC2CC(c3ccc(Cl)cc3)=NO2)cc1 (stereo not drawn)	N-glyco inh 52.3 (no result: esBAF inh, MITF act)
COc1ccc2[nH]c3c(c2c1)CCN1C(=O)N([C@@H](C)C(=O)NCc2c(F)cccc2Cl)C(=O)[C@]31C	none (no result: MITF act)
C=CCOc1c(CNc2cccc(C(=O)O)c2)cccc1OCC	none (no result: Wnt act)
C=CCn1c(=O)c(C(=O)Nc2ccccc2C(=O)OCC)c(O)c2ccccc21	none
COc1cc(NC(=O)c2ccc(N)nc2)cc(C(=O)Nc2cccc(C(F)(F)F)c2)c1	esBAF inh 45.2!
Cc1ccc2nc(-c3ccc(Cl)cc3)c(Cc3cccc(Cl)c3)n2c1	none (no result: PfHsp90 set2, esBAF inh, N-glyco inh, Vif inh, MITF act)
CCOC(=O)c1ccc(NS(=O)C23CC4CC(CC(C4)C2)C3)cc1 (stereo not drawn)	esBAF inh 64 (no result: Wnt act)
Cc1cccc(/C=C/c2nc3ccccc3c(=O)[nH]2)c1	none (no result: esBAF inh)
COc1ccccc1CN1CC(C(=O)N2CCCCO2)CCC1=O (stereo not drawn)	none
O=C1CC(c2ccccc2)Sc2nc3ccccc3n21 (stereo not drawn)	Wnt act 34.6 (no result: esBAF inh)
Cc1c(C(=O)NCc2ccoc2)oc2ccc3c(c12)C(=O)CC(C)(C)O3	esBAF inh 104 (no result: Wnt act)
Cc1cccc(NC(=O)c2cccc([N+](=O)[O-])c2O)c1C	Wnt act 49 (no result: esBAF inh)
C=CCNc1nc2cc(-c3cccc(NC(C)=O)c3)sc2c(=O)n1C	none (no result: PfHsp90 set2, Vif inh, MITF act)
CN1CCSc2ccc(C(=O)Nc3cccc(F)c3)cc21	esBAF inh 50
CC(C)C(=O)Nc1ccc(C(=O)c2ccccc2)cc1	esBAF inh 67 (no result: PfHsp90 set2)
COc1ccc(S(=O)(=O)N2CCOCC2)cc1NC(=O)c1ccc2c(c1)OCCO2	Wnt act 39.8
COC(=O)C(=CC(=CN(C)C)C=C(C(=O)OC)C(=O)OC)C(=O)OC	Wnt act 38
c1ccc(-c2cc3nc(NCc4ccc5c(c4)OCO5)ccn3n2)cc1	esBAF inh 52 (no result: PfHsp90 set2, MITF act)
CCCN1CCC(=O)N(CCSc2ccccc2)CC1	none
O=C(Nc1nnc(Cc2ccccc2)s1)c1cccs1	esBAF inh 43.6 (no result: Wnt act)
Cc1ccc2oc(-c3ccc(NC(=O)CC(C)C)cc3)nc2c1	esBAF inh 50.4, MITF act 100.7
Cc1c(Cl)cccc1NC(=O)CC(C(=O)O)C1CCCO1 (stereo not drawn)	Vif inh 98 (no result: MITF act)
Cc1ccc(S(=O)(=O)N(C)C[C@H]2Oc3ccc(NS(=O)(=O)c4ccc(Cl)cc4)cc3C(=O)N([C@@H](C)CO)C[C@@H]2C)cc1	none (no result: PfHsp90 set2, Wnt act, N-glyco inh, Vif inh, MITF act)
O=C(Nc1nnc(C(F)(F)F)s1)c1cccnc1	none (no result: Wnt act)
O=C(CSc1ccccn1)Nc1ccc2c(c1)C(=O)c1ccccc1C2=O	MITF act 95 (no result: esBAF inh, Wnt act)
Cc1nc2sc(-c3ccccc3)cc2c(=O)n1-n1cccc1	esBAF inh 48.1, MITF act 101.8 (no result: Wnt act)
COc1ccc(C(=O)Nc2nnc(-c3ccccc3)s2)cc1	esBAF inh 47
COC(=O)c1c(C)[nH]c(C=O)c1-c1ccccc1	none (no result: PfHsp90 set2, esBAF inh, MITF act)
CCc1ccc(N2CSC3=C(C#N)C(c4cccs4)CC(=O)N3C2)cc1 (stereo not drawn)	none (no result: Wnt act)
Fc1ccccc1CSc1ncnc2c1ncn2C1CCCCO1 (stereo not drawn)	Wnt act 47.6, MITF act 88.7
CSc1nc2ccc(NC(=O)c3ccc(=O)n(C)n3)cc2s1	none (no result: esBAF inh)
c1ccc(-c2nnc(CN3CCCc4ccccc43)o2)cc1	none
O=C1C(Cl)=C(NCC2CCCO2)C(=O)N1Cc1ccccc1 (stereo not drawn)	none (no result: PfHsp90 set2, esBAF inh, Wnt act)
COc1cc(OC)cc(C(=O)N2CCN(C(=O)c3ccc(OC)c(OC)c3)CC2)c1	none (no result: esBAF inh, Wnt act)
OCCNc1c2ccccc2nc2ccccc12	N-glyco inh 66 (no result: esBAF inh)
CCCNC(=O)Nc1ccc2c(c1)C(=O)N(C)C[C@@H](OC)[C@@H](C)CN(C(=O)C1CCC1)[C@H](C)CO2	none (no result: PfHsp90 set2, Wnt act, N-glyco inh, Vif inh, MITF act)
O=C(Nc1nc2ccccc2s1)c1ccccc1	none
CCOc1cc(NC(=S)NCCOC)c(OCC)cc1NC(=O)c1cccs1	none (no result: PfHsp90 set2, esBAF inh, N-glyco inh, Vif inh, MITF act)
Cc1ccc(NC(=O)c2cccs2)cc1	esBAF inh 61
Cc1nc(-c2ccccc2)sc1-c1nc(-c2ccncc2)ncc1S(=O)(=O)c1ccccc1	N-glyco inh 57.1 (no result: esBAF inh, Wnt act)
COc1cc(Cn2c3ccc(NC(=O)CCc4ccccc4)cc3c(=O)n2C)ccc1F	none (no result: PfHsp90 set2, MITF act)
Cc1ccc2nc(-c3ccc(NC(=S)NCC(C)(C)CN(C)C)cc3)sc2c1	Wnt act 56
N/C(=N\OC(=O)c1cccc(F)c1)c1cccc([N+](=O)[O-])c1	esBAF inh 61.1 (no result: MITF act)
O=C(O)c1cccc(-c2csc(C(O)c3ccc(F)c(F)c3)n2)c1 (stereo not drawn)	esBAF inh 44 (no result: PfHsp90 set2, MITF act)
Cc1nc2cc(-c3cccc(F)c3)nn2c(C)c1CCC(=O)NC(C)c1ccc2c(c1)OCCO2 (stereo not drawn)	none
Cc1ccc(S(=O)(=O)N(C)CC(=O)N2CCCCCCC2)cc1	none (no result: PfHsp90 set2)
O=C1/C(=C/c2ccc(O)cc2)COc2ccccc21	Wnt act 31
C/C(=N\Nc1nc2c(s1)CCCC2)c1ccccc1	esBAF inh 47.3
C[C@H]1CN([C@@H](C)CO)C(=O)c2cc(NS(=O)(=O)c3cn(C)cn3)ccc2O[C@@H]1CN(C)S(=O)(=O)c1ccccc1	none (no result: PfHsp90 set2, Wnt act, N-glyco inh, Vif inh, MITF act)
CSc1nc2ccc(NC(=O)c3cccs3)cc2s1	esBAF inh 78, MITF act 90 (no result: PfHsp90 set2)
O=C(c1cc2cc3ccc(Cl)cc3nc2o1)N1CCCCCC1	MITF act 102 (no result: Wnt act)
COc1ccc(-c2noc(CCc3ccccc3)n2)cc1	esBAF inh 57
O=C(NCc1ccccc1)c1onc(CSc2ccccc2)c1C(=O)NCc1ccccc1	none
CSc1nc2ccc(NC(=O)c3cc4ccccc4o3)cc2s1	Wnt act 58 (no result: esBAF inh)
COc1ccccc1NC(=O)N[C@@H]1CC[C@H](CC(=O)N2CCC(Cc3ccccc3)CC2)O[C@H]1CO	none (no result: PfHsp90 set2, Wnt act, N-glyco inh, Vif inh, MITF act)
Cn1cnc2c1c(=O)n(Cc1ccccc1)c(=O)n2C	Wnt act 32 (no result: MITF act)
Cc1ccc(NC(=S)NC(=O)C2CCC2)cc1C	esBAF inh 84, MITF act 113
